# Reference: a collection of fitness landscapes (doi:10.1016/j.celrep.2020.107928)
# Over roughly 81,000 sequences, “one-hybrid fitness for binding NBS DNA” has its median near -0.1; the highest 2% begin near 0.36. The sample as a whole holds a higher share of the highest values than the screen did.
# B1: Caulobacter ParB omega fusion; a variant is named by its letters at X, in order, B8GW30 (parent)
# chain: MESVVVGEPGMSEGRRGLGRGLSALLGEVDAAPAQAPGEQLGGSREAPIEILQRNPDQPRRTFREEDLEDLSNSIREKGVLQPILVRPSPDTAGEYQIVAGERAWRAAQRAGLKTVPIMVRELDDLAVLEIGIIENVQRADLNVLEEALSYKVLMEKFERTQENIAQTIGKSXSHVANXMRLLXLPDEVQSYLVSGELTAXHARAIAAAADPVALAKQIIEGGLSVRETEALARKAPNLSAGKSKGGRPPRVKDTDTQALESDLSSVLGLDVSIDHRGSTGTLTITYATLEQLDDLCNRLTRGI
# Variants of: B1
# Experiment: one-hybrid fitness for binding NBS DNA (the Noc-binding site; scaled: cognate 1, non-cognate 0); higher = stronger binding
# Conditions: with NBS DNA site
# In short: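 Pre- and post-selection plasmids were Illumina-sequenced, three replicate libraries were pooled, and any variant with under 10 reads was removed. The libraries were Caulobacter ParB with four specificity codons randomised, selected in E. coli USO through a HIS3 reporter whose site is 19 bp from the promoter. Cells grew 48 hours at 37°C on M9 without histidine, with 0.1 mM IPTG and 5 mM 3-AT. Fitness is the log change in variant-to-wild-type read ratio, rescaled against cognate and non-cognate.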
row,Variant,one-hybrid fitness for binding NBS DNA
1,VYRA,≤ 0.2
2,IHWG,≤ 0.2
3,RSLT,0.292
4,RKQH,≤ 0.2
5,RCLT,0.436
6,RKCQ,≤ 0.2
7,RKRG,0.238
8,RKRQ,0.246
9,RKCT,0.583
10,RKQP,≤ 0.2
11,RKQT,0.606
12,RKRT,0.676
13,RPLT,≤ 0.2
14,RKCM,≤ 0.2
15,YFSE,≤ 0.2
16,GPRA,≤ 0.2
17,PFTR,≤ 0.2
18,YKRA,≤ 0.2
19,NSHG,≤ 0.2
20,NIIS,≤ 0.2
21,GQRS,≤ 0.2
22,NYVI,≤ 0.2
23,EAFS,≤ 0.2
24,LCHL,≤ 0.2
25,RKWT,0.456

row,Variant,one-hybrid fitness for binding NBS DNA
1,RTLY,≤ 0.2
2,RKNT,0.698
3,RKNQ,≤ 0.2
4,RKNG,≤ 0.2
5,RFWT,≤ 0.2
6,RKGT,0.649
7,RKGM,0.218
8,RTLT,0.461
9,RTLP,≤ 0.2
10,RIWT,0.279
11,RKGQ,≤ 0.2
12,RNGC,≤ 0.2
13,RYHW,≤ 0.2
14,PRPF,≤ 0.2
15,RYAS,0.342
16,NTFG,≤ 0.2
17,PTNR,≤ 0.2
18,VRMT,≤ 0.2
19,RKIT,0.361
20,RKSC,0.273
21,RKLY,≤ 0.2
22,RKLK,≤ 0.2
23,RKLT,0.579
24,RKST,0.639
25,RKDF,≤ 0.2

row,Variant,one-hybrid fitness for binding NBS DNA
1,RKSF,≤ 0.2
2,RKYT,0.643
3,RKDT,0.498
4,RKPT,0.236
5,IDAR,≤ 0.2
6,TMSR,≤ 0.2
7,SFKS,≤ 0.2
8,WVLY,≤ 0.2
9,SIAR,≤ 0.2
10,RKVI,≤ 0.2
11,KPTD,≤ 0.2
12,SPSM,≤ 0.2
13,RVWC,≤ 0.2
14,RKHH,0.245
15,RPWT,≤ 0.2
16,RSWT,0.215
17,RCWT,0.418
18,RKHT,0.645
19,RKHP,≤ 0.2
20,NLDC,≤ 0.2
21,PTPS,≤ 0.2
22,QRQF,0.323
23,QREQ,≤ 0.2
24,QRQQ,0.397
25,QCQM,≤ 0.2

row,Variant,one-hybrid fitness for binding NBS DNA
1,QRQM,0.395
2,QHQH,≤ 0.2
3,QRQH,0.544
4,QCQH,0.222
5,QSQM,≤ 0.2
6,QLQQ,≤ 0.2
7,QRQN,0.402
8,QRQC,0.362
9,WQMR,≤ 0.2
10,TQQR,≤ 0.2
11,EVHL,≤ 0.2
12,DGGN,≤ 0.2
13,RFYH,≤ 0.2
14,ATCR,≤ 0.2
15,LYYL,≤ 0.2
16,KGWY,≤ 0.2
17,YQPD,≤ 0.2
18,QRQS,0.688
19,QRQD,0.228
20,QRQP,0.222
21,NYIC,≤ 0.2
22,TPDF,≤ 0.2
23,QTTC,0.223
24,QTTS,0.528
25,QTTH,0.385

row,Variant,one-hybrid fitness for binding NBS DNA
1,QTTD,≤ 0.2
2,QTTN,0.236
3,QTTP,≤ 0.2
4,DYIR,≤ 0.2
5,VVWY,≤ 0.2
6,HIDC,≤ 0.2
7,RCWS,0.388
8,RSWS,0.238
9,RKRS,0.666
10,RKYP,≤ 0.2
11,RKWN,≤ 0.2
12,RPWS,≤ 0.2
13,RKWS,0.467
14,RKRP,≤ 0.2
15,RKYS,0.562
16,RKYD,≤ 0.2
17,RKWD,≤ 0.2
18,RKRN,0.258
19,VTLY,≤ 0.2
20,TYNS,≤ 0.2
21,QTTI,≤ 0.2
22,HNLL,≤ 0.2
23,CGRS,≤ 0.2
24,WGSW,≤ 0.2
25,SGTG,≤ 0.2

row,Variant,one-hybrid fitness for binding NBS DNA
1,DHMC,≤ 0.2
2,QRPE,≤ 0.2
3,EVQC,≤ 0.2
4,LFWV,≤ 0.2
5,RKRD,≤ 0.2
6,RPIR,≤ 0.2
7,RKDN,≤ 0.2
8,RKIP,≤ 0.2
9,RKPR,≤ 0.2
10,RKRH,0.429
11,RKYH,0.228
12,RKPS,≤ 0.2
13,RKIS,0.403
14,RKDH,0.401
15,RKIR,0.384
16,RKNH,0.335
17,SRFC,≤ 0.2
18,FDKC,≤ 0.2
19,SRTT,≤ 0.2
20,PLES,≤ 0.2
21,WGAE,≤ 0.2
22,WTLY,≤ 0.2
23,RKLD,≤ 0.2
24,RKLP,≤ 0.2
25,RKLS,0.496

row,Variant,one-hybrid fitness for binding NBS DNA
1,ISNA,≤ 0.2
2,YLVK,≤ 0.2
3,QWGI,≤ 0.2
4,QPDA,≤ 0.2
5,QHNA,0.294
6,QRNA,0.632
7,QRDA,0.394
8,QANA,0.257
9,TKKF,≤ 0.2
10,TGPI,≤ 0.2
11,SSSR,≤ 0.2
12,GRQQ,≤ 0.2
13,PLWH,≤ 0.2
14,KPII,≤ 0.2
15,RDGI,≤ 0.2
16,NLSK,≤ 0.2
17,QAKD,≤ 0.2
18,QAKH,0.541
19,QAKN,0.356
20,QAVS,0.226
21,QAKS,0.618
22,QAVQ,0.32
23,QAKQ,0.408
24,QARQ,0.332
25,QAKP,≤ 0.2

row,Variant,one-hybrid fitness for binding NBS DNA
1,CHHT,≤ 0.2
2,ELRT,≤ 0.2
3,KKDT,≤ 0.2
4,KKQT,0.393
5,KKRT,0.381
6,KKAT,0.309
7,KKNT,0.425
8,KHQT,≤ 0.2
9,KKNN,≤ 0.2
10,KKYT,0.249
11,KKQP,≤ 0.2
12,YQVF,≤ 0.2
13,LPAV,≤ 0.2
14,QGMS,≤ 0.2
15,PQVE,≤ 0.2
16,PMPS,≤ 0.2
17,FPGC,≤ 0.2
18,QSNT,0.476
19,QLDT,0.249
20,QINH,≤ 0.2
21,QINT,0.462
22,QSDT,0.32
23,QPNT,≤ 0.2
24,QFNT,≤ 0.2
25,QLNN,≤ 0.2

row,Variant,one-hybrid fitness for binding NBS DNA
1,QIDT,≤ 0.2
2,QCNT,0.569
3,QSND,≤ 0.2
4,QLNT,0.45
5,MQSN,≤ 0.2
6,EVQG,≤ 0.2
7,AVQR,≤ 0.2
8,DELG,≤ 0.2
9,YHGF,≤ 0.2
10,ENKN,≤ 0.2
11,PKSC,≤ 0.2
12,EETG,≤ 0.2
13,PKIC,≤ 0.2
14,QANT,0.462
15,QHDT,0.344
16,QCDT,0.369
17,QAND,≤ 0.2
18,QPDT,≤ 0.2
19,QHNT,0.49
20,QFDT,≤ 0.2
21,QHNH,0.297
22,QADT,0.287
23,SMIR,≤ 0.2
24,HYMR,≤ 0.2
25,SMAM,≤ 0.2

row,Variant,one-hybrid fitness for binding NBS DNA
1,VWNK,≤ 0.2
2,TTMW,≤ 0.2
3,QTRD,0.379
4,QTYD,≤ 0.2
5,QTRP,0.401
6,QTYN,≤ 0.2
7,QTYP,≤ 0.2
8,QPRD,≤ 0.2
9,QTDN,≤ 0.2
10,QCRD,0.384
11,QSRD,0.219
12,QTDD,≤ 0.2
13,QTRN,0.543
14,AYPY,≤ 0.2
15,GIDC,≤ 0.2
16,TRKM,0.216
17,LSKY,≤ 0.2
18,CYIS,≤ 0.2
19,NMYI,≤ 0.2
20,PGKG,≤ 0.2
21,REGE,≤ 0.2
22,SGQC,≤ 0.2
23,TFKE,≤ 0.2
24,GTES,≤ 0.2
25,WLDV,≤ 0.2

row,Variant,one-hybrid fitness for binding NBS DNA
1,QYEV,≤ 0.2
2,CNVT,≤ 0.2
3,ADWS,≤ 0.2
4,MSTF,≤ 0.2
5,QTYH,0.271
6,QTRH,0.695
7,VRKE,≤ 0.2
8,VRDT,≤ 0.2
9,VRRT,0.432
10,VRNT,0.374
11,VRYT,0.225
12,VCKT,≤ 0.2
13,VCNT,≤ 0.2
14,VCRT,≤ 0.2
15,VRKT,0.393
16,VRVT,≤ 0.2
17,FQNR,≤ 0.2
18,ARIY,≤ 0.2
19,LLCL,≤ 0.2
20,RTHT,0.57
21,RIHY,≤ 0.2
22,RHHK,≤ 0.2
23,RSHT,0.402
24,RHHT,0.419
25,RNHT,≤ 0.2

row,Variant,one-hybrid fitness for binding NBS DNA
1,RIHF,≤ 0.2
2,RGHT,≤ 0.2
3,RTHN,≤ 0.2
4,RIHT,0.532
5,RTHP,≤ 0.2
6,TCRD,≤ 0.2
7,THRD,≤ 0.2
8,YERR,≤ 0.2
9,FARS,≤ 0.2
10,YKWR,≤ 0.2
11,GHSC,≤ 0.2
12,LSHC,≤ 0.2
13,RMHH,≤ 0.2
14,RMHP,≤ 0.2
15,RPHT,≤ 0.2
16,RAHK,≤ 0.2
17,RAHQ,≤ 0.2
18,RAHT,0.427
19,RMHT,0.448
20,RCHT,0.538
21,RFHT,0.263
22,AGWC,≤ 0.2
23,CVAV,≤ 0.2
24,ANSI,≤ 0.2
25,SVIN,≤ 0.2

row,Variant,one-hybrid fitness for binding NBS DNA
1,CNSM,≤ 0.2
2,QFDR,≤ 0.2
3,QFAG,≤ 0.2
4,QFFG,0.554
5,QFFR,0.439
6,QFYR,≤ 0.2
7,QFKR,0.595
8,QFRR,0.441
9,QFFS,≤ 0.2
10,QFVR,≤ 0.2
11,QFKH,≤ 0.2
12,QFYG,≤ 0.2
13,QFAR,≤ 0.2
